According to PubChem BioAssay (NCI):
This is part of a sample that, as a whole, favours compounds with a hit. Of some 83,000 tested, about 20% had one in any assay.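 Each cell line was grown in a 96-well plate and treated with one concentration of compound for 48 hours. Values below 10 were considered active.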 A number with no mark means an inactive call. The source made the active and inactive calls.

Key:
Experiment in all cases: NCI-60 one-dose screen, 48 h (100 = growth as untreated, 0 = no growth, -100 = all killed)
Settings in all cases: 10 µM unless noted
NCI-H23 lung = test system: NCI-H23 lung
NCI-H226 lung = test system: NCI-H226 lung
NCI-H322M lung = test system: NCI-H322M lung
HOP-62 NSCLC = test system: HOP-62 NSCLC
NCI-H460 lung = test system: NCI-H460 lung
HOP-92 NSCLC = test system: HOP-92 NSCLC
NCI-H522 lung = test system: NCI-H522 lung
A549/ATCC NSCLC = test system: A549/ATCC NSCLC
786-0 renal = test system: 786-0 renal
COLO 205 colon = test system: COLO 205 colon
DU-145 prostate = test system: DU-145 prostate
K-562 leukemia = test system: K-562 leukemia
MALME-3M melanoma = test system: MALME-3M melanoma
MDA-MB-231 breast = test system: MDA-MB-231 breast
RXF 393 renal = test system: RXF 393 renal
SF-268 CNS = test system: SF-268 CNS
SF-295 CNS = test system: SF-295 CNS
SF-539 CNS = test system: SF-539 CNS
UACC-257 melanoma = test system: UACC-257 melanoma
M14 melanoma = test system: M14 melanoma

Q: Which results are given for `NC(N)=NC(N)=NCCCc1ccco1`?
A: growth (NCI-H23 lung): 105%; growth (NCI-H226 lung): 111%; growth (NCI-H322M lung): 105%; growth (HOP-62 NSCLC): 101%; growth (NCI-H460 lung): 108%; growth (HOP-92 NSCLC): 95.4%; growth (NCI-H522 lung): 93.6%; growth (A549/ATCC NSCLC): 102%; growth (786-0 renal): 112%; growth (COLO 205 colon): 111%; growth (DU-145 prostate): 115%; growth (K-562 leukemia): 96.8%; growth (MALME-3M melanoma): 96.4%; growth (MDA-MB-231 breast): 107%; growth (RXF 393 renal): 114%; growth (SF-268 CNS): 94.1%; growth (SF-295 CNS): 93.9%; growth (SF-539 CNS): 103%; growth (UACC-257 melanoma): 99.8%; growth (M14 melanoma): 111%

Q: Which growth (NCI-H23 lung) does the source give for `COc1ccc(C(c2cc(OC)c(OC)c(OC)c2)n2ccnc2)cc1O` (stereo not given) here?
A: 38.9%

Q: What about the growth (NCI-H226 lung) of the same compound?
A: 68.7%

Q: What about the growth (NCI-H322M lung) of the same compound?
A: 48.2%

Q: What about the growth (HOP-62 NSCLC) of the same compound?
A: 29.5%

Q: And the growth (NCI-H460 lung)?
A: 6.11% (active)

Q: And the growth (HOP-92 NSCLC)?
A: 25.8%

Q: What about the growth (NCI-H522 lung) of the same compound?
A: 12.1%

Q: What about the growth (A549/ATCC NSCLC) of the same compound?
A: 12.8%

Q: What about the growth (786-0 renal) of the same compound?
A: 20%

Q: And the growth (COLO 205 colon)?
A: -9.99% (active)

Q: And the growth (DU-145 prostate)?
A: 12.9%

Q: And the growth (K-562 leukemia)?
A: 8% (active)

Q: What about the growth (MALME-3M melanoma) of the same compound?
A: 66.6%

Q: What about the growth (MDA-MB-231 breast) of the same compound?
A: 34.8%

Q: And the growth (RXF 393 renal)?
A: -5.38% (active)

Q: And the growth (SF-268 CNS)?
A: 39.6%

Q: And the growth (SF-295 CNS)?
A: -3.02% (active)

Q: And the growth (SF-539 CNS)?
A: 9.52% (active)

Q: What about the growth (UACC-257 melanoma) of the same compound?
A: 37.8%

Q: What about the growth (M14 melanoma) of the same compound?
A: 0.908% (active)

Q: What does the source list for `C[N+]1=C(/C=C\C=C\c2ccccc2)C(C)(C)c2ccccc21`?
A: growth (NCI-H23 lung): 18.7%; growth (NCI-H226 lung): 63.8%; growth (NCI-H322M lung): 81.2%; growth (HOP-62 NSCLC): 52%; growth (NCI-H460 lung): 43.4%; growth (HOP-92 NSCLC): -7.51% (active); growth (NCI-H522 lung): -3.08% (active); growth (A549/ATCC NSCLC): 28%; growth (786-0 renal): 33.6%; growth (COLO 205 colon): -43.4% (active); growth (DU-145 prostate): 48.7%; growth (K-562 leukemia): 4.69% (active); growth (MALME-3M melanoma): -17.8% (active); growth (MDA-MB-231 breast): 9.89% (active); growth (RXF 393 renal): 38%; growth (SF-268 CNS): 38.5%; growth (SF-295 CNS): 72.4%; growth (SF-539 CNS): 8.59% (active); growth (UACC-257 melanoma): 8.91% (active); growth (M14 melanoma): 20.5%

Q: Which results are given for `COc1cc(/C=C(/c2ccccc2)[N+](=O)[O-])c(OC)c2c1OCO2`?
A: growth (NCI-H23 lung): -34.7% (active); growth (NCI-H226 lung): 24.8%; growth (NCI-H322M lung): 3.33% (active); growth (HOP-62 NSCLC): -19.6% (active); growth (NCI-H460 lung): -16.1% (active); growth (HOP-92 NSCLC): -49.2% (active); growth (NCI-H522 lung): -62.8% (active); growth (A549/ATCC NSCLC): 5.75% (active); growth (786-0 renal): -98% (active); growth (COLO 205 colon): -53.1% (active); growth (DU-145 prostate): -87.4% (active); growth (K-562 leukemia): 0.225% (active); growth (MALME-3M melanoma): -49.6% (active); growth (MDA-MB-231 breast): -47.9% (active); growth (RXF 393 renal): -79.8% (active); growth (SF-268 CNS): 21.1%; growth (SF-295 CNS): 28.8%; growth (SF-539 CNS): -90.5% (active); growth (UACC-257 melanoma): 17.3%; growth (M14 melanoma): 11.9%

Q: Which growth (NCI-H23 lung) does the source give for `N=c1ccccn1CCO` here?
A: 101%

Q: What about the growth (NCI-H226 lung) of the same compound?
A: 107%

Q: What about the growth (NCI-H322M lung) of the same compound?
A: 96.7%

Q: And the growth (HOP-62 NSCLC)?
A: 110%

Q: And the growth (NCI-H460 lung)?
A: 114%

Q: What about the growth (HOP-92 NSCLC) of the same compound?
A: 96.5%

Q: What about the growth (NCI-H522 lung) of the same compound?
A: 114%

Q: And the growth (A549/ATCC NSCLC)?
A: 99.3%

Q: What about the growth (786-0 renal) of the same compound?
A: 102%

Q: What about the growth (COLO 205 colon) of the same compound?
A: 110%

Q: And the growth (DU-145 prostate)?
A: 125%

Q: And the growth (K-562 leukemia)?
A: 108%

Q: What about the growth (MALME-3M melanoma) of the same compound?
A: 111%

Q: And the growth (MDA-MB-231 breast)?
A: 95%

Q: And the growth (RXF 393 renal)?
A: 114%

Q: What about the growth (SF-268 CNS) of the same compound?
A: 110%

Q: What about the growth (SF-295 CNS) of the same compound?
A: 124%

Q: What about the growth (SF-539 CNS) of the same compound?
A: 107%

Q: What about the growth (UACC-257 melanoma) of the same compound?
A: 105%

Q: What about the growth (M14 melanoma) of the same compound?
A: 102%

Q: What does the source list for `Cc1ccc2[nH]c(=S)[nH]c(=O)c2c1`?
A: growth (NCI-H23 lung): 100%; growth (NCI-H226 lung): 102%; growth (NCI-H322M lung): 102%; growth (HOP-62 NSCLC): 99.4%; growth (NCI-H460 lung): 106%; growth (HOP-92 NSCLC): 93.4%; growth (NCI-H522 lung): 94.7%; growth (A549/ATCC NSCLC): 98.9%; growth (786-0 renal): 94.9%; growth (COLO 205 colon): 117%; growth (DU-145 prostate): 109%; growth (K-562 leukemia): 97.1%; growth (MALME-3M melanoma): 102%; growth (MDA-MB-231 breast): 109%; growth (RXF 393 renal): 104%; growth (SF-268 CNS): 100%; growth (SF-295 CNS): 104%; growth (SF-539 CNS): 99.7%; growth (UACC-257 melanoma): 101%; growth (M14 melanoma): 101%

Q: What does the source list for `COC(=O)/C=C1/SC(N2N=C(c3cccs3)CC2c2ccc(F)cc2)=NC1=O` (stereo not given)?
A: growth (NCI-H23 lung): 82.2%; growth (NCI-H226 lung): 84%; growth (NCI-H322M lung): 93%; growth (HOP-62 NSCLC): 85.2%; growth (NCI-H460 lung): 24.4%; growth (HOP-92 NSCLC): 77.1%; growth (NCI-H522 lung): 24.3%; growth (A549/ATCC NSCLC): 90.7%; growth (786-0 renal): 85.3%; growth (COLO 205 colon): 21.8%; growth (DU-145 prostate): 31%; growth (K-562 leukemia): 5.16% (active); growth (MALME-3M melanoma): 79.7%; growth (MDA-MB-231 breast): 35%; growth (RXF 393 renal): 48.7%; growth (SF-268 CNS): 32.4%; growth (SF-295 CNS): 91.4%; growth (SF-539 CNS): 91.6%; growth (UACC-257 melanoma): 84.4%; growth (M14 melanoma): 50.8%

Q: What does the source list for `Nc1ncnc2c1C(c1ccc([N+](=O)[O-])cc1)c1sc3c(F)cccc3c1O2` (stereo not given)?
A: growth (NCI-H23 lung): 86.8%; growth (NCI-H226 lung): 62.9%; growth (NCI-H322M lung): 93.6%; growth (HOP-62 NSCLC): 116%; growth (NCI-H460 lung): 89.4%; growth (HOP-92 NSCLC): 107%; growth (NCI-H522 lung): 84.3%; growth (A549/ATCC NSCLC): 99.9%; growth (786-0 renal): 103%; growth (COLO 205 colon): 109%; growth (DU-145 prostate): 93.1%; growth (K-562 leukemia): 83.4%; growth (MALME-3M melanoma): 104%; growth (MDA-MB-231 breast): 84.4%; growth (RXF 393 renal): 101%; growth (SF-268 CNS): 98.7%; growth (SF-295 CNS): 106%; growth (SF-539 CNS): 96%; growth (UACC-257 melanoma): 121%; growth (M14 melanoma): 112%
